gsp agonist: agonists of gsp mutant (McCune-Albright syndrome); gsp mutant cells, cAMP HTRF, 30 min; Potency, µM (series often up to 76.9 µM), without a hit: top-dose activation (cAMP increase), actives largely listed as activators; 340,000 tested, 0.13% active; AID 624287; active means well fitted activation curve with a large enough effect; inconclusive means small, poorly fitted or top-dose-only effect, or another doubt; inactive means no such curve, though single readings can be large or run the other way; cell line not stated here;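 further: phosphodiesterase inhibitor Ro 20-1724 added with compounds to block cAMP breakdown; potency means the concentration at half of the fitted maximal effect; nearly all actives have a fitted effect of over 60% in size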
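Cells stably selected in G418 were plated at 2000/well, grown 16-24 hr, then given compounds in DMSO with the PDE inhibitor […] (300 uM solution added) for 30 min at 37C; cAMP was read by HTRF.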
p53 reactivator: restores transcriptional activity of mutant p53. H1299 p53-A138V BP100-luciferase reporter, luminescence, 24 h. AID 504706. Potency, µM (series often up to 92.2 µM), inactives show top-dose activity change, positive = activation, hits mostly activators. 320,000 tested, 0.063% active; further: potency means the concentration at half of the fitted maximal effect; % of control where 0% means no effect; nearly all actives have a fitted effect of over 45% in size
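p53-null H1299 cells stably carrying temperature-sensitive p53-A138V and a BP100-luciferase reporter were pinned with compounds (4-point, 1:5 series) and held 24 hrs at 37 deg C. Luminescence was read 10 min after detection reagent.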
gsp antag: antagonists of gsp mutant (McCune-Albright syndrome); AID 624288; Potency, µM (highest dose often 76.9 µM), without a hit: top-dose activity change, negative = inhibition, usual class: inhibitors; 340,000 tested, 0.4% active; gsp-mutant cells, cAMP HTRF, 30 min; calls by dose curve; cell line not stated here;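 further: intracellular cAMP measured with PDE inhibitor Ro 20-1724 present during compound exposure; potency means the concentration at half of the fitted maximal effect; on the % scale 0 is the no-effect control and ±100 the full control effect; nearly all actives have a fitted effect of over 65% in size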
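Cells, 2000/well, grown 16–24 h in DMEM 10% FBS with 0.5 mg/ml G418, then compounds plus […] (300 uM addition stock), 30 min at 37C. cAMP read by HTRF (cAMP-d2 and anti-cAMP antibody-K in lysis buffer) after 30 min RT.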
RXFP1 ag: activates the human relaxin receptor RXFP1; HEK293T-RXFP1 cAMP TR-FRET, 30 min; response scale: percent of porcine relaxin response, buffer zero; Potency, µM (doses to about 57.5 µM), without a hit: at the highest dose activation, most hits filed as activators; 370,000 tested, 0.3% active; AID 2676; further: potency means the concentration at half of the fitted maximal effect; on the % scale 0 is the no-effect control and ±100 the full control effect; nearly all actives have a fitted effect of over 60% in size
Target sequence (Q9HBX9 whole entry, looked up): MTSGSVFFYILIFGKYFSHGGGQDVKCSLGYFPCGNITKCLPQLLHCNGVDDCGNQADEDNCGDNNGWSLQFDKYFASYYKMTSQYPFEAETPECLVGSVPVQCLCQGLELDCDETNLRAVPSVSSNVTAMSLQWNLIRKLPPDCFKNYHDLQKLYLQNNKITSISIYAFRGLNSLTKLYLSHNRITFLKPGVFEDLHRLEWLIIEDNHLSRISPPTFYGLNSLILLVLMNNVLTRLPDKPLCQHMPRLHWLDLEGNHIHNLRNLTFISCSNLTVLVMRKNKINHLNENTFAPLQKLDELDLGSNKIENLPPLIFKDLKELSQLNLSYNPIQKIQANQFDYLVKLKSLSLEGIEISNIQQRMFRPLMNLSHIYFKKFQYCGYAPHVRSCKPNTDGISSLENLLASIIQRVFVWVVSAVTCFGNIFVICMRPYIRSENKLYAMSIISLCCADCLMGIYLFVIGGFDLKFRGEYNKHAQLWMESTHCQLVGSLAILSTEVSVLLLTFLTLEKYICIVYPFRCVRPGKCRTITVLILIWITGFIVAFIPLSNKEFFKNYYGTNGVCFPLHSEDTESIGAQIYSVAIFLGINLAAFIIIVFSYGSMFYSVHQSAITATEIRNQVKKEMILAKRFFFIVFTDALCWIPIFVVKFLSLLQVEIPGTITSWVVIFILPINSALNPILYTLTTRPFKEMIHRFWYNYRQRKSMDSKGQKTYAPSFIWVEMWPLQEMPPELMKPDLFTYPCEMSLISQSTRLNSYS
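cAMP rise read by TR-FRET after 30 min, 37C compound exposure (up to 58 uM) in RXFP1-transfected HEK293 cells with Ro 20174 present. EC50 from Hill-equation fits, with 29 nM porcine relaxin as 100% and buffer as basal.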
Tb PFK inh: blocks T. brucei phosphofructokinase | O15648 | T. brucei PFK, ADP-Glo luminescence | Potency, µM (titrated, usually from 57.5 µM), inactives show at the highest dose activity, negative = inhibition, usual class: inhibitors | 330,000 tested, 0.17% active | AID 485367;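 further: potency means the concentration at half of the fitted maximal effect; 0% = uninhibited 1x PFK enzyme wells and -100% = no-enzyme wells; nearly all actives have a fitted effect of over 60% in size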
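ADP-Glo luminescence quantified ADP after 45 min at room temperature, with 1.25 nM T. brucei PFK, 0.1 mM ATP and 0.5 mM fructose-6-phosphate in pH 8.0 TEA buffer. qHTS titrations up to 57 µM; curves classified by quality.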
RXFP1 antag: RXFP1 (human) relaxin receptor antagonism; Q9HBX9; HEK293-RXFP1, relaxin-stimulated cAMP HTRF, 30 min; stronger effect = lower value; activity change, negative = inhibition, % at 57.5 µM; 350,000 tested, 0.59% active; AID 1259400;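 active means activity change of -60% or lower, but not beyond a set lower limit; inconclusive means change between -60% and -40%, or beyond the set limit; inactive means change above -40%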; further: on the % scale 0 is the no-effect control and ±100 the full control effect
* = called active by the depositor; [ ] = dose if it differs, or a comment. Shown are actives, neighbours in structure and some others; about 1.1% of the full set was active somewhere. Unless noted, the call rests on the fitted dose curve; in most records, active means well fitted curve in the direction sought with a large enough effect; inconclusive means small, poorly fitted or top-dose-only effect, or another doubt; inactive means no such curve, though single readings can be large; an effect the other way counts as inactive or inconclusive.

Results for CC1(C)COCN1S(=O)(=O)c1ccc(C(=O)Nc2nnc(-c3ccc(Cl)s3)o2)cc1 ?
gsp agonist: -1.2%; p53 reactivator: inconclusive; gsp antag: 31.6µM*; RXFP1 ag: -0.2%; Tb PFK inh: 4.2%; RXFP1 antag: -12.5

Results for Clc1ccc(/C=N/NC2=Nc3cccc4cccc2c34)cc1 ?
gsp agonist: 5.2%; p53 reactivator: inconclusive; gsp antag: 8.1%; RXFP1 ag: 0.0%; Tb PFK inh: 2.2%; RXFP1 antag: -1.7

What do the screens show for `CC(=O)Nc1ccc(NC(=O)CSc2nnc3ccc(-c4ccccn4)nn23)cc1`?
gsp agonist: 10.9%[15.4 µM]; p53 reactivator: 7.1%; gsp antag: 0.3%; RXFP1 ag: 3.7%; Tb PFK inh: 0.1%; RXFP1 antag: -106.3*

Results for CCc1noc(-c2ccc(N(C)Cc3ccc(OC)cc3)c([N+](=O)[O-])c2)n1 ?
RXFP1 ag: 4.0%

Results for CCn1c2ccccc2c2c3ncc4cccn4c3ccc21 ?
gsp agonist: -19.9%[15.4 µM]; p53 reactivator: 28.2µM*; gsp antag: -12.1%; RXFP1 ag: 7.5%; Tb PFK inh: -0.2%; RXFP1 antag: -10.7

What do the screens show for `CC(=O)N(Cc1cccnc1)c1nc2c(F)cc(F)cc2s1`?
RXFP1 ag: 2.0%; RXFP1 antag: -12.6

How did COCCN(C(=O)COC(=O)c1ccccc1Nc1ccccc1)c1c(N)n(Cc2ccccc2)c(=O)[nH]c1=O do in these assays?
gsp agonist: -13.3%[15.4 µM]; p53 reactivator: -5.6%; gsp antag: -14.5%; RXFP1 ag: 1.8%; Tb PFK inh: -2.6%; RXFP1 antag: -7.2

How did CCN(CC)c1ccc(/C=C2\SC(=O)N(C(C)C)C2=O)o1 do in these assays?
gsp agonist: -2.4%[15.4 µM]; p53 reactivator: -13.5%; gsp antag: -0.5%; RXFP1 ag: -0.6%; Tb PFK inh: -19.1%; RXFP1 antag: -82.5*

What do the screens show for `COc1ccccc1/C=N/NC(=O)c1nnn(-c2nonc2N)c1CSC1=NCCS1`?
gsp agonist: inconclusive; p53 reactivator: 22.8%; gsp antag: -14.9%; RXFP1 ag: 1.9%; Tb PFK inh: 2.4%

Results for CCS(=O)(=O)c1ncc(Cl)c(C(=O)Nc2ccc(C)cc2)n1 ?
gsp agonist: 4.8%; p53 reactivator: -10.6%; gsp antag: inconclusive; RXFP1 ag: 0.7%; Tb PFK inh: -19.1%; RXFP1 antag: -78.3*

Results for CCOc1ccccc1C(=O)NCC(=O)NCc1ccc(S(=O)(=O)N2CCOCC2)cc1 ?
gsp agonist: 31.6µM*; p53 reactivator: -0.1%; gsp antag: -9.6%; RXFP1 ag: 2.1%; Tb PFK inh: -0.8%; RXFP1 antag: -12.2

How did COc1ccc(C2=NOC(Cn3nc(C(=O)NCc4ccco4)cc3-c3ccccc3)C2)cc1 (stereo unspecified) do in these assays?
gsp agonist: -27.1%; p53 reactivator: -9.2%; gsp antag: 31.6µM*; RXFP1 ag: 0.5%; Tb PFK inh: 0.0%

What do the screens show for `COc1ccc(CC(=O)Nc2ccc3nc(Nc4cccc(Cl)c4)cc(C)c3c2)cc1`?
RXFP1 ag: 4.7%

What do the screens show for `CC(C)C(Cl)=NOC(=O)Nc1ccc(S(N)(=O)=O)cc1`?
gsp agonist: 11.8%; gsp antag: 10.9%; RXFP1 antag: -73.3*

Results for Cc1ccc(Nc2n[nH]c(C)c2[N+](=O)[O-])cc1C ?
gsp agonist: -9.2%; p53 reactivator: 22.4µM*; gsp antag: -7.7%; RXFP1 ag: -0.8%; Tb PFK inh: 0.0%; RXFP1 antag: 1.9

What do the screens show for `CCOC(=O)c1ccc2c(c1)N(CC(=O)N(C)c1ccccc1)C(=O)c1ccccc1S2`?
RXFP1 ag: -1.9%

What do the screens show for `CCn1c2ccccc2c2cc(/C=N/NC(=O)c3cc(O)cc(O)c3)ccc21`?
gsp agonist: -2.7%[15.4 µM]; p53 reactivator: -3.0%; gsp antag: inconclusive; RXFP1 ag: 3.8%; Tb PFK inh: 3.0%; RXFP1 antag: -83.0*

What do the screens show for `CCOc1ccc(NC(=O)c2nc(S(=O)(=O)Cc3ccccc3F)ncc2Cl)cc1`?
RXFP1 ag: 3.0%; RXFP1 antag: inconclusive

What do the screens show for `Cc1onc(-c2ccc(Cl)cc2Cl)c1-c1csc(N/N=C/c2ccccc2Cl)n1`?
gsp agonist: 4.8%; p53 reactivator: -4.1%; gsp antag: -6.0%; RXFP1 ag: -0.3%; Tb PFK inh: 2.9%; RXFP1 antag: -69.0*

Results for COc1ccc(C)cc1NC(=O)COC(=O)c1c(-c2ccccc2)noc1C ?
gsp agonist: 2.4%; RXFP1 antag: -1.0

What do the screens show for `Cn1c(=O)c2c(c3ccccc31)OC(C)(C)CC2`?
gsp agonist: -13.8%[15.4 µM]; p53 reactivator: -3.9%; gsp antag: active[activator]; RXFP1 ag: 5.5%; Tb PFK inh: 9.8%; RXFP1 antag: -12.3

Results for COC(=O)COc1ccc(S(=O)(=O)NCc2ccncc2)cc1 ?
gsp agonist: -18.7%; p53 reactivator: inconclusive; gsp antag: 11.2µM*; RXFP1 ag: 2.4%; Tb PFK inh: -2.1%

What do the screens show for `COc1ccc(N2C(=O)CC(Sc3nnc(-c4ccccc4)o3)C2=O)cc1` (stereo unspecified)?
gsp agonist: 28.2µM*; p53 reactivator: -16.0%; gsp antag: 6.5%; RXFP1 ag: 17.7%; Tb PFK inh: 0.0%; RXFP1 antag: -6.7

What do the screens show for `CCS(=O)(=O)c1ncc(Cl)c(C(=O)NCc2ccccc2)n1`?
RXFP1 ag: 0.6%; RXFP1 antag: inconclusive

What do the screens show for `CCS(=O)(=O)c1ncc(Cl)c(C(=O)Nc2ccc(S(=O)(=O)N3CCCC(C)C3)cc2)n1` (stereo unspecified)?
gsp agonist: -7.7%[15.4 µM]; p53 reactivator: -30.7%; gsp antag: inconclusive; RXFP1 ag: 2.3%; Tb PFK inh: -13.0%; RXFP1 antag: -119.0*

What do the screens show for `Nc1ccc(-c2cnc(-c3ccc(N)cc3)nc2)cc1`?
gsp agonist: -3.0%; p53 reactivator: 17.0%; gsp antag: -5.3%; RXFP1 ag: -0.2%; Tb PFK inh: 0.5%; RXFP1 antag: -9.0

Screening data as filed in PubChem BioAssay.
